According to PubChem BioAssay AID602208 (Johns Hopkins Ion Channel Center, 2012):
Results with a measured potency or affinity are listed apart. Active and inactive are the calls of the source.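 How the source made its calls: active means average duplicate choline uptake below buffer control mean minus 3 SD, with a fitted dose curve; inactive means the rest.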

The molecules below were run against High affinity choline transporter 1 (Homo sapiens) (UniProt Q9GZV3) (assay: inhibitors of CHT choline uptake, dose response, cell-based, 3H-choline uptake, CHT LV-AA trafficking mutant, CRC (AID 602208)). Conditions: HEK293 CHT LV-AA cells.
Sequence of High affinity choline transporter 1 (Homo sapiens) (Q9GZV3 whole entry, looked up): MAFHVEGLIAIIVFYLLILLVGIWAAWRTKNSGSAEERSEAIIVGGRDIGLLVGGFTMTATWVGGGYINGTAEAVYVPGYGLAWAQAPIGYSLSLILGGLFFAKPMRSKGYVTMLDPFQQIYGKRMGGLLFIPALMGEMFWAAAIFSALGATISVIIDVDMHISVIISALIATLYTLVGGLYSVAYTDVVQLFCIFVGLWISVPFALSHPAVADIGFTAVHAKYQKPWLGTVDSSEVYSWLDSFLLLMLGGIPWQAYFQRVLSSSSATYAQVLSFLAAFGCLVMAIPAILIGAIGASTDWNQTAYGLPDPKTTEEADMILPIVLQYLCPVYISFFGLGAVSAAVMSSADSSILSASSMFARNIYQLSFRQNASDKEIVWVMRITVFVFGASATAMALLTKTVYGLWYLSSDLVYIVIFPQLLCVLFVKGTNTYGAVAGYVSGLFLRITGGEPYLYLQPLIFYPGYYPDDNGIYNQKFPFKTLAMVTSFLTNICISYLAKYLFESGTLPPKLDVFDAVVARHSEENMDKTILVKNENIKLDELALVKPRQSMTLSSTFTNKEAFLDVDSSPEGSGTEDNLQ

outcome, inactive:
CC1CCCCC1NC(=O)c1cccc(S(=O)(=O)N2CCN(C)CC2)c1 (configuration not stated)
CCN(CC)S(=O)(=O)c1cc(C(=O)Nc2nncs2)c(Cl)cc1Cl
Cc1cc(NS(=O)(=O)c2ccc(NC(=O)C(C)Oc3cccc(C)c3C)cc2)nc(C)n1 (configuration not stated)
CCc1cccc(CC)c1NC(=O)c1cccc(S(=O)(=O)N2CCN(C)CC2)c1
Cc1cc(C)c(C(=O)Nc2ccc(S(=O)(=O)Nc3ccccn3)cc2)c(C)c1
Cc1cc(NS(=O)(=O)c2ccc(NC(=O)c3ccc(Cl)cc3Cl)cc2)no1
COc1cc(NS(=O)(=O)c2ccc(NC(=O)c3ccc(Cl)cc3Cl)cc2)ncn1
